Results from the supplement of paper PMC6555819.

tested on: VDR:RXRa (NR concentration 270 nM, RXRa partner concentration 90 nM); assay: PBM binding z-score (relative to random genomic background probes); higher = stronger binding; sequences stand for … in GC…GCGATTGACAGCGTAGAATGAAGG
Procedure: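 Protein-binding microarray (Agilent 4x180K custom design, double-stranded 60-nt probes: 5' GC cap, 34-nt variable region, 24-nt constant primer region; full probe sequence given). Purified or IVT nuclear receptor:RXRα heterodimers (3:1 NR:RXRα, mostly 270:90 nM) or homodimers were incubated for 1 h in PBS with 2% milk and no ligand, then detected with Alexa488 antibodies. Fluorescence from o1-orientation probes (~5 replicates averaged) was converted to z-scores against 500 random hg19 background probes. Variable regions are seed direct-repeat (DR0–DR5) sites, all their single-nucleotide variants and half-site ablations.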

Sequence | PBM binding z-score
TGAATGAGGTTACAGATCAGGGAACGTGGCGTCG | 0.932
GCTGCTAGGTCAGGTTGGTTAGCTAACGGGTACG | 0.262
CGTCCAAGGTCAGCACGTCAGTGAAAGCGACGTG | 2.46
TCTGCTAGGTCCGTTGGTCAGCTAACGAGCTGCC | -0.499
CCTACTGGGCCAAAAAGGTCACTGATGCCGATAA | 4.5
ACTAGCAGGCCAAGGGACACTCAAGATTAGTCCG | -0.487
GGAACGAGGGCATTCGAGCTGATAGCATGGCGAT | 0.809
TCTAGTTGGTCAAATGTCACACACTCGAAATGCG | 1.44
CGAACTAGGTCAGAACAGGACAGTGCAGGATGAT | 0.787
CTCGAAATGTCGTGCTCAGGTGAGTATACCAAAC | 0.0153
TATTGTAGATCAAGCAGGTTAAGAAAGCCTGAGT | 0.301
AGAAGGAGGGCACGCTGAGTTGATAGCAGAGTAG | 1.41
AGAACGCGGGCACGCTGAGTTGATAGCAGAGTAG | -0.403
TCTTGTAGATCAAGCAGGTTACGAAAGCCTGAGT | 0.633
TCTTGTAGATCAGCAGGTGAAGAAAGCTGGCCAA | 0.208
CCTCGGAGGACAGAATGTCAGAGCTGTCCGCTTT | -0.778
ACTATCAGGCCAAGTTTGGGTCACTCAAACAAAG | 1.01
CTACCAAGGTGAACAAGGTCGTTGGTTACTATTC | 5.92
CGAACTAGGTCAGAACAGGACAGTGACGGATGAT | 0.542
ACTATTAGTTGAGACGAGGGCAATCGATAGGTTG | 0.793

Sequence | PBM binding z-score
TGTCGGAGGACACGAAGGTCAGAGCTTTCCAGAG | 2.42
CCGAGCAGGCCAGGGTCACTCAAGCATTTCGCTT | 2.6
ATATGTAGGTTATCGAGTCATTCAGTTTGCGCAT | 1.72
ACTATTAGTTGAGACGAGAGCAACCGATAGGTTG | 0.00985
GCTTGTAGATCAAGGTTAAGAATGACTAAGCTAA | 0.0818
ATCGAAAGGTTGAGGTGAGTATAGAGAAAGGGAA | 0.543
TCATATAGGTAATGGTGAAAGTCGAACGATATGA | 0.243
CGAACTAGGTCATCCGGGACAGTGAATACATTGA | 4.04
ACTATTATTTGACTTAGGGCAACCGATACGACGC | 0.993
TTACCAAGGTTAGCTGAGGTCGTTGATCCAACTC | 5.09
TCTATCAGTTGATTAGGGCAACCGAAACAGCGGA | 0.419
TCTTGGAGGACACGAAAGGTCAGAGCTCGACATC | 3.58
ATATGTAGGTTACATCCGGGTCATTTAGGCTATG | 3.9
CGCACTAGGTCAGAACAGGACAGTGAAGGATGAT | 0.776
ATCTCTAGGTAAAGTTCAGTGCAAGATCGATAGA | 1.87
GGAACGAGGGCGAAGTTGATAGCATCTGTCGACG | -0.285
TCGAGTAGGTTAGTCGGTGCATTCAGCCAACATA | 3.31
CCGAGTAGGTAATGGGGCATTCAGGCAACGGTGA | -0.509
ATACCAAGGTGATGGTGAGGTCGTTGATACTAAC | 3.28
TTACCAAGGTGAGCTGAGGTCGATGATCCAACTC | 2.51
